# Results: PubChem BioAssay (NCATS)
# “And” between values parts separate entries of the source, which are not always exact repeats. Equal entries are not always repeated. Inconclusive results are not listed. Where a call stands in place of a potency, no number is given. The source made the active and inactive calls. Unless noted, the call rests on the fitted dose curve; in most records, active means well fitted inhibition curve with a large enough effect; inconclusive means small, poorly fitted or top-dose-only effect; inactive means flat fitted curve, though single readings scatter.
# Tests used:
# [1] = qHTS drug screen for cell cycle checkpoint inhibitors in PARPi-resistant BRCA-mutant ovarian cancer cell lines. (AID 1963452; calls by dose curve); settings: PEO1/OlaR viability, CellTiter-Glo luminescence, 96 h, stronger effect = lower value
# Method in brief: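 PEO1, PEO4 and PEO1/OlaR ovarian cancer cells, 600 per well, exposed 96 h at 37C to a dilution series. Viability read by CellTiter-Glo luminescence, normalized to DMSO and empty wells; activity summarized as Z-AUC.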
# [2] = qHTS profiling for inhibitors of Plasmodium falciparum proliferation (AID 504749); further: nearly all actives have a fitted effect of over 60% in size; further: potency means the concentration at half of the fitted maximal effect; settings: P. falciparum in erythrocytes, SYBR Green DNA, 72 h
# Method in brief: (§1)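 Each compound contacts P. falciparum-infected red blood cells for 72 h at 37 C; lysis buffer (Tris, EDTA, saponin, Triton X, SYBR Green I) is added and fluorescence measured next morning; values normalized to controls.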
# [3] = tested on: 3D7; test: as above; settings: P. falciparum in erythrocytes, SYBR Green DNA, 72 h; series mostly up to 28.7 µM
# Method in brief: as §1
# [4] = tested on: 7G8; test: as above; settings: P. falciparum in erythrocytes, SYBR Green DNA, 72 h; series mostly up to 28.7 µM
# Method in brief: as §1
# [5] = tested on: AA1029; test: as above; settings: P. falciparum in erythrocytes, SYBR Green DNA, 72 h; series mostly up to 28.7 µM
# Method in brief: as §1
# [6] = tested on: AS120; test: as above; settings: P. falciparum in erythrocytes, SYBR Green DNA, 72 h; series mostly up to 28.7 µM
# Method in brief: as §1
# [7] = tested on: ATS189; test: as above; settings: P. falciparum in erythrocytes, SYBR Green DNA, 72 h; series mostly up to 28.7 µM
# Method in brief: as §1
# [8] = tested on: ATS95; test: as above; settings: P. falciparum in erythrocytes, SYBR Green DNA, 72 h; series mostly up to 28.7 µM
# Method in brief: as §1
# [9] = tested on: C2A; test: as above; settings: P. falciparum in erythrocytes, SYBR Green DNA, 72 h; series mostly up to 28.7 µM
# Method in brief: as §1
# [10] = tested on: CP185; test: as above; settings: P. falciparum in erythrocytes, SYBR Green DNA, 72 h; series mostly up to 28.7 µM
# Method in brief: as §1
# [11] = tested on: CP191; test: as above; settings: P. falciparum in erythrocytes, SYBR Green DNA, 72 h; series mostly up to 28.7 µM
# Method in brief: as §1
# [12] = tested on: CP192; test: as above; settings: P. falciparum in erythrocytes, SYBR Green DNA, 72 h; series mostly up to 28.7 µM
# Method in brief: as §1
# [13] = tested on: CP194; test: as above; settings: P. falciparum in erythrocytes, SYBR Green DNA, 72 h; series mostly up to 28.7 µM
# Method in brief: as §1
# [14] = tested on: CP201; test: as above; settings: P. falciparum in erythrocytes, SYBR Green DNA, 72 h; series mostly up to 28.7 µM
# Method in brief: as §1
# [15] = tested on: CP203; test: as above; settings: P. falciparum in erythrocytes, SYBR Green DNA, 72 h; series mostly up to 28.7 µM
# Method in brief: as §1
# [16] = tested on: CP211; test: as above; settings: P. falciparum in erythrocytes, SYBR Green DNA, 72 h; series mostly up to 28.7 µM
# Method in brief: as §1
# [17] = tested on: CP215; test: as above; settings: P. falciparum in erythrocytes, SYBR Green DNA, 72 h; series mostly up to 28.7 µM
# Method in brief: as §1
# [18] = tested on: CP217; test: as above; settings: P. falciparum in erythrocytes, SYBR Green DNA, 72 h; series mostly up to 28.7 µM
# Method in brief: as §1
# [19] = tested on: Nanoluciferase (engineered Oplophorus gracilirostris luciferase); test: Primary Nanoluciferase (NLuc) qHTS assay for identification of artifact compounds. (AID 1845222); settings: NLuc-conditioned medium, Nano-Glo luminescence, 5 min; series mostly up to 54.1 µM;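 further: NLuc secreted into diluted conditioned medium of S16 cells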
# Method in brief: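 S16 cell supernatant NLuc, 1:55; cpds qHTS; 15 min RT dark; Nano-Glo substrate 1:100, 5 min; luminescence; Hill fit of % inhibition.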
# [20] = measured here: PEO1 parental Z-AUC
# [21] = at 28.7 µM (top of the series), parasite line A
# [22] = at 28.7 µM (top of the series), parasite line B
# [23] = at 12.8 µM (top of the series), parasite line A
# [24] = at 12.8 µM (top of the series), parasite line B
smiles,measurement,setting,value
NC(=O)c1ncn([C@@H]2O[C@H](CO)[C@@H](O)[C@H]2O)c1O,Z-AUC,[1],1.15 (inactive) and 0.284 (inactive)
same,Z-AUC,[1]; [20],0.935 and 0.686
same,Z-AUC,[1]; measured here: PEO4 Z-AUC,1.08 and 0.519
same,"activity, negative = inhibition",[2]; [21],9.25% (inactive)
same,"activity, negative = inhibition",[2]; [22],1.87% (inactive)
same,Potency,[3],inactive
same,Potency,[4],inactive
same,Potency,[5],inactive
same,Potency,[6],inactive
same,Potency,[7],inactive
same,Potency,[8],inactive
same,Potency,[9],inactive
same,Potency,[10],inactive
same,Potency,[11],inactive
same,Potency,[12],inactive
same,Potency,[13],inactive
same,Potency,[14],inactive
same,Potency,[15],inactive
same,Potency,[16],inactive
same,Potency,[17],inactive
same,Potency,[18],inactive
CC(=O)[C@]1(O)Cc2c(O)c3c(c(O)c2[C@@H](O[C@H]2C[C@H](N)[C@H](O)[C@H](C)O2)C1)C(=O)c1ccccc1C3=O,Z-AUC,[1],-0.489 (inactive)
same,Z-AUC,[1]; [20],-0.953
same,Z-AUC,[1]; measured here: PEO4 Z-AUC,-0.26
same,Potency,[2]; parasite line A,3.55 µM (active)
same,Potency,[2]; parasite line B,11.2 µM (active)
same,Potency,[3],2.82 µM (active)
same,Potency,[4],1.41 µM (active)
same,Potency,[5],3.55 µM (active)
same,Potency,[6],3.16 µM (active)
same,Potency,[7],5.62 µM (active)
same,Potency,[8],5.01 µM (active)
same,Potency,[9],6.31 µM (active)
same,Potency,[10],11.2 µM (active)
same,Potency,[11],3.16 µM (active)
same,Potency,[13],15.1 µM (active)
same,Potency,[16],13.5 µM (active)
same,Potency,[17],10.7 µM (active)
same,Potency,[18],5.01 µM (active)
CCN1CCC[C@H]1CNC(=O)c1c(O)c(Cl)cc(Cl)c1OC,"activity, negative = inhibition",[2]; [21],0.765% (inactive)
same,"activity, negative = inhibition",[2]; [22],14.7% (inactive)
same,Potency,[3],inactive
same,Potency,[4],inactive
same,Potency,[5],inactive
same,Potency,[6],inactive
same,Potency,[7],inactive
same,Potency,[8],inactive
same,Potency,[9],inactive
same,Potency,[10],inactive
same,Potency,[11],inactive
same,Potency,[12],inactive
same,Potency,[13],inactive
same,Potency,[14],inactive
same,Potency,[15],inactive
same,Potency,[16],inactive
same,Potency,[17],inactive
same,Potency,[18],inactive
COC(=O)[C@H]1[C@H]2C[C@@H]3c4[nH]c5cc(OC)ccc5c4CCN3C[C@H]2C[C@@H](OC(=O)c2cc(OC)c(OC)c(OC)c2)[C@@H]1OC,outcome,[19],inactive
same,Potency,[2]; parasite line A,11.2 µM (active)
same,Potency,[2]; parasite line B,11.2 µM (active)
same,Potency,[3],8.91 µM (active)
same,Potency,[4],1.41 µM (active)
same,Potency,[5],8.91 µM (active)
same,Potency,[6],4.47 µM (active)
same,Potency,[7],11.2 µM (active)
same,Potency,[8],11.2 µM (active)
same,Potency,[9],11.2 µM (active)
same,Potency,[10],7.94 µM (active)
same,Potency,[11],8.91 µM (active)
same,Potency,[12],13.5 µM (active)
same,Potency,[13],9.53 µM (active)
same,Potency,[14],12 µM (active)
same,Potency,[16],6.75 µM (active)
same,Potency,[17],9.53 µM (active)
same,Potency,[18],11.2 µM (active)
CN(C)C(=O)Oc1ccc[n+](C)c1,"activity, negative = inhibition",[2]; [21],4.28% (inactive)
same,"activity, negative = inhibition",[2]; [22],5.75% (inactive)
same,Potency,[3],inactive
same,Potency,[4],inactive
same,Potency,[5],inactive
same,Potency,[6],inactive
same,Potency,[7],inactive
same,Potency,[8],inactive
same,Potency,[9],inactive
same,Potency,[10],inactive
same,Potency,[11],inactive
same,Potency,[12],inactive
same,Potency,[13],inactive
same,Potency,[14],inactive
same,Potency,[15],inactive
same,Potency,[16],inactive
same,Potency,[17],inactive
same,Potency,[18],inactive
CCOC(=O)c1cnc2c(cnn2CC)c1NN=C(C)C,"activity, negative = inhibition",[2]; [21],15.4% (inactive)
same,"activity, negative = inhibition",[2]; [22],-4.13% (inactive)
same,Potency,[3],inactive
same,Potency,[4],11.2 µM (active)
same,Potency,[5],inactive
same,Potency,[6],inactive
same,Potency,[7],inactive
same,Potency,[8],inactive
same,Potency,[9],inactive
same,Potency,[10],inactive
same,Potency,[11],inactive
same,Potency,[12],inactive
same,Potency,[13],inactive
same,Potency,[14],inactive
same,Potency,[15],inactive
same,Potency,[16],inactive
same,Potency,[17],inactive
same,Potency,[18],inactive
Nc1ncn([C@@H]2O[C@H](CO)[C@@H](O)[C@H]2O)c(=O)n1,Z-AUC,[1],1.1 (inactive)
same,Z-AUC,[1]; [20],0.0153
same,Z-AUC,[1]; measured here: PEO4 Z-AUC,-0.332
same,"activity, negative = inhibition",[2]; [21],-1.52% (inactive)
same,"activity, negative = inhibition",[2]; [22],6.7% (inactive)
same,Potency,[3],inactive
same,Potency,[4],inactive
same,Potency,[5],inactive
same,Potency,[6],inactive
same,Potency,[7],inactive
same,Potency,[8],inactive
same,Potency,[9],inactive
same,Potency,[10],inactive
same,Potency,[11],inactive
same,Potency,[12],inactive
same,Potency,[13],inactive
same,Potency,[14],inactive
same,Potency,[16],inactive
same,Potency,[17],inactive
same,Potency,[18],inactive
COCC(=O)O[C@]1(CCN(C)CCCc2nc3ccccc3[nH]2)CCc2cc(F)ccc2[C@@H]1C(C)C,Potency,[2]; parasite line A,3.55 µM (active)
same,Potency,[2]; parasite line B,5.01 µM (active)
same,Potency,[3],7.94 µM (active)
same,Potency,[4],1.12 µM (active)
same,Potency,[5],0.794 µM (active)
same,Potency,[6],1.26 µM (active)
same,Potency,[7],3.98 µM (active)
same,Potency,[8],1.26 µM (active)
same,Potency,[9],0.562 µM (active)
same,Potency,[10],4.47 µM (active)
same,Potency,[11],4.47 µM (active)
same,Potency,[12],5.36 µM (active)
same,Potency,[13],6.01 µM (active)
same,Potency,[14],8.49 µM (active)
same,Potency,[15],1.9 µM (active)
same,Potency,[16],4.26 µM (active)
same,Potency,[17],4.26 µM (active)
same,Potency,[18],2.51 µM (active)
CSc1ccc(C(=O)c2[nH]c(=O)[nH]c2C)cc1,"activity, negative = inhibition",[2]; [21],9.87% (inactive)
same,"activity, negative = inhibition",[2]; [22],9.86% (inactive)
same,Potency,[3],inactive
same,Potency,[4],inactive
same,Potency,[5],inactive
same,Potency,[6],inactive
same,Potency,[7],inactive
same,Potency,[8],inactive
same,Potency,[9],inactive
same,Potency,[10],inactive
same,Potency,[11],inactive
same,Potency,[12],inactive
same,Potency,[13],inactive
same,Potency,[14],inactive
same,Potency,[15],inactive
same,Potency,[16],inactive
same,Potency,[17],inactive
same,Potency,[18],inactive
CC(=O)Oc1cc(C(C)C)c(OCCN(C)C)cc1C,"activity, negative = inhibition",[2]; [23],4.04% (inactive)
same,"activity, negative = inhibition",[2]; [24],-3.15% (inactive)
same,Potency,[3],inactive
same,Potency,[4],inactive
same,Potency,[5],inactive
same,Potency,[6],inactive
same,Potency,[7],inactive
same,Potency,[8],inactive
same,Potency,[9],inactive
same,Potency,[10],inactive
same,Potency,[11],inactive
same,Potency,[12],inactive
same,Potency,[13],inactive
same,Potency,[14],inactive
same,Potency,[15],inactive
same,Potency,[16],inactive
same,Potency,[18],inactive
CCO/C([O-])=N/c1c[n+](N2CCOCC2)no1,"activity, negative = inhibition",[2]; [23],2.13% (inactive)
same,"activity, negative = inhibition",[2]; [24],0.211% (inactive)
same,Potency,[3],inactive
same,Potency,[4],inactive
same,Potency,[5],inactive
same,Potency,[6],inactive
same,Potency,[7],inactive
same,Potency,[8],inactive
same,Potency,[9],inactive
same,Potency,[10],inactive
same,Potency,[11],inactive
same,Potency,[12],inactive
same,Potency,[13],inactive
same,Potency,[14],inactive
same,Potency,[15],inactive
same,Potency,[16],inactive
same,Potency,[17],inactive
same,Potency,[18],inactive
C[N+](C)(C)CCOC(=O)CCC(=O)OCC[N+](C)(C)C,"activity, negative = inhibition",[2]; [21],1.72% (inactive)
same,"activity, negative = inhibition",[2]; [22],1.32% (inactive)
same,Potency,[3],inactive
same,Potency,[4],inactive
same,Potency,[5],inactive
same,Potency,[6],inactive
same,Potency,[7],inactive
same,Potency,[8],inactive
same,Potency,[9],inactive
same,Potency,[10],inactive
same,Potency,[11],inactive
same,Potency,[12],inactive
same,Potency,[13],inactive
same,Potency,[14],inactive
same,Potency,[15],inactive
same,Potency,[16],inactive
same,Potency,[17],inactive
same,Potency,[18],inactive
